T cruzi growth-1 – blocks T. cruzi growth in NIH3T3 culture. T. cruzi beta-gal in NIH3T3, GalScreen luminescence, 90 h. inhibition, % at 8.34 µM. 5.9% of 77,000 active. AID 624255;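 active means mean inhibition above about 93%, with at least 55% of replicates each passing it, limit read from the data, passing the limit was not always enough; inconclusive means only one of those two conditions holds; inactive means neither condition holds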
C diff HTS – C. difficile growth inhibition | Clostridium difficile clinical isolate growth, OD600, 24 h; hits give low values | growth activity, negative = inhibition, % at 16 µg/mL (by protocol) | 0.25% of 86,000 active | AID 1259249;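 active means mean growth activity at or below -80% and every replicate also at or below -80%; inconclusive means mean at or below -80% but some replicate above -80%; inactive means mean growth activity above -80%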;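 further: 0% = DMSO wells and -100% = levofloxacin 16 µg/mL wells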
Pf Dd2 inh – inhibitors of Plasmodium falciparum Dd2 growth; P. falciparum Dd2 growth, SYBR Green, 72 h; hits give low values; activity change, % at 10 µM; 2.3% of 94,000 active; AID 1159554; in the data active means activity change below about -80%; inconclusive means no clear call, values can overlap the other calls
T cruzi growth-2 – blocks T. cruzi growth in NIH3T3 host cells; shares compounds with T cruzi growth-1; T. cruzi beta-gal in NIH3T3, GalScreen luminescence, 90 h; inhibition, % at 8.35 µM; 72% of 5,600 active; AID 651739;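 active means mean replicate inhibition above about 95% and at least 55% of replicates individually reaching it, limit read from the data; inconclusive means only one of the two criteria is met; inactive means neither criterion is met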
T cruzi growth-3 – inhibitors of T. cruzi proliferation | shares compounds with T cruzi growth-1 | T. cruzi beta-gal in NIH3T3, GalScreen luminescence, 90 h | inhibition, % at 2.09 µM | 21% of 5,600 active | AID 651740;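 active means mean inhibition above about 95%, with at least 55% of replicates also reaching it, limit read from the data; inconclusive means meets just one of the two conditions; inactive means meets neither condition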;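 further: plate controls were neutral control median for no effect and positive control median for full effect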
3T3 cytotox – NIH/3T3 (mouse) viability loss; shares compounds with T cruzi growth-1; NIH/3T3 viability, CellTiter-Glo ATP luminescence, 90 h; cytotoxicity (signal decrease), % at 8.35 µM; AID 651742; 14% of 5,600 active;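 active means mean signal decrease across replicates above about 35% based on untreated-well scatter, with enough replicates individually passing, limit read from the data; inconclusive means no rule stated though some were filed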;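 further: 0% = median of neutral control wells and 100% = median of positive control wells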
3T3 cytotox 2 – NIH/3T3 (mouse) viability loss. shares compounds with T cruzi growth-1. inhibition, % at 24.9 µM. 56% of 5,600 active. NIH/3T3 viability, CellTiter-Glo ATP luminescence, 90 h;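 active means mean loss of cell viability signal at or above a set limit, and enough replicates individually reaching it; inconclusive means meets only the mean limit or only the replicate share; inactive means meets neither condition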;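 further: 0% = median of neutral control wells and 100% = median of positive control wells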
Active calls of the source: *; ? = inconclusive; . = no result shown. Most compounds without a hit are left out; they make up all but 6.7% or so of the library.

SMILES | T cruzi growth-1 | C diff HTS | Pf Dd2 inh | T cruzi growth-2 | T cruzi growth-3 | 3T3 cytotox | 3T3 cytotox 2
C[C@@H]1CN([C@@H](C)CO)C(=O)c2cccc(N(C)C)c2O[C@H]1CN(C)Cc1ccc(Cl)c(Cl)c1 | 56 | -10 | -42 | . | . | . | .
O=S(=O)(Cc1ccccc1)N1CCCCN2[C@@H](CO)[C@@H](c3ccc(-c4cncnc4)cc3)[C@@H]2C1 | 93 | 0 | -14 | . | . | . | .
Cc1ccc(S(=O)(=O)N(C)C[C@@H]2OCCCC[C@@H](C)Oc3ccc(NS(=O)(=O)c4ccc(Cl)cc4)cc3C(=O)N([C@@H](C)CO)C[C@H]2C)cc1 | 82 | 5 | 4 | . | . | . | .
C[C@@H]1CN([C@H](C)CO)S(=O)(=O)c2ccc(C#Cc3cccc(F)c3)cc2O[C@H]1CN(C)S(=O)(=O)c1cn(C)cn1 | -12 | -3 | -69 | . | . | . | .
CO[C@H]1CN(C)C(=O)c2ccc(NC(C)=O)cc2OC[C@@H](C)N(C(=O)C2CCCCC2)C[C@H]1C | 48 | . | . | . | . | . | .
C[C@@H]1CCCCO[C@@H](CN(C)C(=O)Nc2ccc(C(F)(F)F)cc2)[C@H](C)CN([C@@H](C)CO)C(=O)c2cc(NS(=O)(=O)c3ccccc3)ccc2O1 | ? | 7 | -17 | 96* | 113* | 15 | 14
C[C@@H]1CN([C@H](C)CO)S(=O)(=O)c2ccc(C#Cc3ccccn3)cc2O[C@@H]1CN(C)Cc1cccc(F)c1 | 122* | -3 | -40 | 105* | 86 | 25 | 70*
COc1cccc(S(=O)(=O)N2C[C@H](O)COC[C@H]3O[C@H](CC(=O)N4CCCCC4)CC[C@@H]32)c1 | -27 | 3 | 1 | . | . | . | .
C[C@@H]1CN([C@@H](C)CO)C(=O)c2cc(C#CCC3CCCC3)cnc2O[C@H]1CN(C)Cc1ccccn1 | 110* | -34 | -50 | 105* | 47 | 2 | 104*
COc1ccc(NC(=O)N(C)C[C@H]2Oc3ccc(NS(C)(=O)=O)cc3CC(=O)N([C@H](C)CO)C[C@H]2C)cc1 | 27 | -4 | 4 | . | . | . | .
CCC(=O)N1CCCCN2[C@H](CO)[C@H](c3ccc(-c4cccc(C#N)c4)cc3)[C@@H]2C1 | 92 | 9 | 18 | . | . | . | .
C[C@H]1CN([C@@H](C)CO)C(=O)c2cccc(NC(=O)Nc3ccc4c(c3)OCO4)c2O[C@@H]1CN(C)Cc1ccc(C(=O)O)cc1 | 18 | -2 | 0 | . | . | . | .
C[C@H]1CN([C@@H](C)CO)C(=O)Cc2cc(NC(=O)Cc3cn(C)c4ccccc34)ccc2O[C@H]1CN(C)Cc1ccc(C(=O)Nc2ccccc2N)cc1 | 102* | -2 | -73 | 96* | 57 | 24 | 63*
O=C(N[C@H]1CC[C@@H](CC(=O)N2CCCCC2)O[C@@H]1CO)c1cccc(F)c1 | 19 | 0 | 6 | . | . | . | .
COc1ccc(C#Cc2ccc3c(c2)[C@H]2[C@H](CCN2C(=O)c2ccccc2F)[C@H](CO)N3)cc1 | ? | 47 | -65 | 106* | 99* | 43* | 62*
Cn1cnc(S(=O)(=O)N2CCCCN3[C@@H](CO)[C@@H](c4ccc(-c5ccc(F)cc5)cc4)[C@@H]3C2)c1 | 27 | -12 | 29 | . | . | . | .
O=C(NC1CCC1)[C@@H]1[C@@H](CO)[C@@H]2Cn3c(ccc(-c4ccc(F)cc4)c3=O)[C@@H]2N1Cc1ccccn1 | 33 | -3 | . | . | . | . | .
CC=Cc1ccc2n(c1=O)C[C@@H]1[C@@H](CO)[C@H](C(=O)NCC)N(CC3CCOCC3)[C@H]21 (mixture of isomers) | 19 | -1 | . | . | . | . | .
C/C=C/c1ccc([C@@H]2[C@H](C#N)N(c3ncc(CC)s3)[C@H]2CO)cc1 | 94 | 3 | 41 | . | . | . | .
CC(C)CC#Cc1ccc2c(c1)O[C@@H](CN(C)Cc1ccncc1)[C@H](C)CN([C@H](C)CO)S2(=O)=O | 129* | 21 | -76 | 93 | 105* | 61* | 104*
COc1ccccc1S(=O)(=O)N(C)C[C@H]1OCc2ccccc2-c2c(n(C)c3ccccc23)C(=O)N([C@H](C)CO)C[C@@H]1C | 77 | 7 | -85* | . | . | . | .
COc1ccc(-c2ccc3c(c2)O[C@H](CN(C)C(=O)Nc2ccccc2F)[C@H](C)CN([C@@H](C)CO)S3(=O)=O)cc1 | 96* | -8 | -22 | 105* | 63 | 19 | 72*
O=C(c1ccc(F)cc1)N1CC[C@@H]2[C@@H](CO)Nc3ccc(C#Cc4ccccc4F)cc3[C@@H]21 | 52 | -22 | -12 | . | . | . | .
CC(=O)N(C)C[C@H]1Oc2cc(-c3ccc(F)cc3)ccc2S(=O)(=O)N([C@@H](C)CO)C[C@H]1C | 6 | -1 | 3 | . | . | . | .
C[C@@H]1CCCCO[C@H](CN(C)C(=O)Nc2cccc3ccccc23)[C@H](C)CN([C@@H](C)CO)C(=O)c2cc(NC(=O)Nc3ccccc3)ccc2O1 | 96 | 4 | -50 | . | . | . | .
SMILES | T cruzi growth-1 | C diff HTS | Pf Dd2 inh | T cruzi growth-2 | T cruzi growth-3 | 3T3 cytotox | 3T3 cytotox 2
C[C@@H](NC(=O)[C@H]1[C@H](CO)[C@H]2Cn3c(cccc3=O)[C@@H]1N2Cc1ccccc1)c1ccccc1 | 101* | -4 | 3 | 69 | -27 | -5 | -1
COc1ccccc1NC(=O)N1CCCCN2[C@H](C1)[C@H](c1ccc(-c3cccc(C#N)c3)cc1)[C@@H]2CO | 82 | 7 | 11 | . | . | . | .
CO[C@@H]1CN(C)C(=O)c2cc(NC(C)=O)ccc2OC[C@H](C)N(CCc2ccccc2)C[C@H]1C | 3 | 0 | -14 | . | . | . | .
C[C@@H]1CN([C@H](C)CO)S(=O)(=O)c2ccc(-c3ccc(F)cc3)cc2O[C@@H]1CN(C)C(=O)Nc1ccc(F)cc1 | 120* | . | -27 | 107* | 66 | 7 | 49*
C[C@@H]1CN([C@@H](C)CO)C(=O)c2cc(C#CC3CCCCC3)cnc2O[C@@H]1CN(C)S(=O)(=O)c1ccccc1 | 111* | -10 | -28 | 108* | 56 | 25 | 94*
C[C@H](O)C#Cc1ccc2c(c1)O[C@@H](CN(C)Cc1ccc(-c3ccccc3)cc1)[C@H](C)CN([C@H](C)CO)S2(=O)=O | 60 | 1 | -72 | . | . | . | .
C[C@H]1CCCCO[C@H](CN(C)C(=O)Nc2cccc3ccccc23)[C@@H](C)CN([C@@H](C)CO)C(=O)c2cc(NC(=O)NC3CCCCC3)ccc2O1 | 99* | -6 | -18 | 108* | 112* | -38 | 6
N#C[C@@H]1[C@H](c2ccc(C#Cc3cccc(F)c3)cc2)[C@@H](CO)N1C(=O)C1CC1 | ? | -5 | -45 | 101* | 95 | 3 | 71*
